About 79,000 compounds went through this panel and 15% of them were active in at least one assay; those are over-represented in the sample as a whole. A number with no mark means an inactive call. Calls of active or inactive are those of the source. Cut-off read from the data, not from the text of the source: active = growth inhibition above about 70%; inactive = the rest.

This test is described as follows: NCI Yeast Anticancer Drug Screen. Data for the bub3 strain (AID 167). As to conditions: S. cerevisiae bub3 mutant strain, at 5.0 µM (retest, dose inferred, filed as 0.5), stronger effect = higher value. In outline: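 In this screen, a yeast mutant lacking normal mitotic checkpoint function is challenged with compound. Relative growth versus vehicle gives the inhibition value.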
In the case of `O=[n+]1c2c(n([O-])c3ccc4ccccc4c31)-c1cccc3cccc-2c13`, the growth inhibition is -1%. As for `COc1ccc(C(=O)Cc2ccc(Cl)cc2)cc1OC`, the figure is -1%; as for `CCN(CC)CCC(=O)c1ccc(Oc2ccc(C)cc2)cc1`, 18%.

Regarding `BrC(Br)=C1C(=C(Br)Br)C(Br)C1Br` (stereo unspecified), the growth inhibition was 18%. The same measure for `O=C(O)C(Cc1cc(I)c(O)c(I)c1)c1ccccc1` (stereo unspecified): -4%; for `CC1(C)OC2C(COC(c3ccccc3)(c3ccccc3)c3ccccc3)OC(n3ccc(=O)[nH]c3=O)C2O1` (stereo unspecified): 42%. With `Clc1ccc(C2=CCN3CC=C(c4ccc(Cl)cc4)C23)cc1`, the growth inhibition is 17%. The same measure for `Nc1ccc([N+](=O)[O-])cc1Nc1c2ccccc2nc2ccccc12`: -4%.

Consider `COc1c2c3c(ccnc3c3ccccc13)C(=O)N2C`, for which the growth inhibition was 0%.

`O=C1/C(=C/c2ccc([N+](=O)[O-])cc2)CNC/C1=C\c1ccc([N+](=O)[O-])cc1`: the growth inhibition was 90% (active).

Turning to `Clc1ccc(-c2nnn3ccccc23)cc1`, the growth inhibition is 2%. As for `O=Cc1ccc([N+](=O)[O-])o1`, the figure is -3%; as for `CN(C)Cc1cc(C(C)(C)C)cc(C2CCCCC2)c1O`, -6%. As for `COc1ccc2c(c1)CN([C@@H](C)[C@H]1CC[C@H]3[C@@H]4CC[C@H]5C[C@@H](O)CC[C@]5(C)[C@H]4CC[C@]13C)CO2`, the figure is 91% (active). As for `FC(F)(F)c1ccc(NC(=S)SCc2ccc3c(c2)OCO3)cc1`, the figure is -8%. In the case of `Nc1cc(F)c2c(c1F)C(=O)c1cc(F)ccc1-2`, the growth inhibition is 2%.

Source of the values: PubChem BioAssay (NCI).
